High-throughput results from PubChem BioAssay.
HIV RNase H inh-1: inhibitors of HIV-1 reverse transcriptase RNase H; P04585; RT-RNase H RNA/DNA duplex cleavage, fluorescence; inhibition, % at 10 µM; 65,000 compounds, 1.9% hits; AID 565; in the data active = inhibition above about 50%
HIV RNase H inh-2: confirmation of HIV-1 reverse transcriptase RNase H inhibitors. shares compounds with HIV RNase H inh-1. Recombinant RT RNase H, fluorescent RNA/DNA duplex cleavage. inhibition, % at 10 µM. 1,000 compounds, 39% hits; in the data active = inhibition above about 48%; inconclusive = no clear call, values can overlap the other calls
The depositor's hits bear a star; ? = inconclusive. The sample as a whole holds a higher share of hits than the screen did.

SMILES	HIV RNase H inh-1	others
CC(C)c1nc(SCC(=O)NCc2ccccc2)n[nH]1	1
O=C(CCSCCC(=O)NCc1cccs1)NCc1cccs1	5
CCOc1ccccc1C(=O)N(Cc1cccs1)C1CCS(=O)(=O)C1 (stereo not given)	-3
O=S(=O)(NCCc1ccccn1)c1ccc(F)c(F)c1	8
Cc1cc(C)nc(N2CCCC(C(=O)NC(C)CCc3ccco3)C2)n1 (stereo not given)	-8
O=c1/c(=C\c2cccnc2)sc2nc3ccccc3n12	-30
Cc1nc(N2CCN(C(c3ccccc3)c3ccccc3)CC2)[nH]c(=O)c1C	3
COC(=O)c1oc2ccc(Cl)cc2c1NC(C)=O	-9
O=c1[nH]c(=O)n(Cc2ccco2)c2c1C(C(F)(F)F)(C(F)(F)F)N=C(C1CCCCC1)N2	70*	HIV RNase H inh-2=29
N#CC1=C2SCN(Cc3ccco3)CN2C(=O)CC1c1c(F)cccc1Cl (stereo not given)	3
COCC(C)n1c(SCC(=O)NC(=O)Nc2ccc3c(c2)OCCO3)nc2ccccc2c1=O (stereo not given)	-25
Nc1nnc(CSCc2ccc(F)cc2)s1	74*	HIV RNase H inh-2=62*
CCN(CC)C(=O)Cn1nnc(-c2ccc(C)o2)n1	3
Cc1ccc(NC2=NCC(=O)N2Cc2ccc3c(c2)OCO3)cc1	-16
Cc1ccc(C)c(Cn2c(=O)n(CCCC(=O)NCc3ccco3)c(=O)c3ccccc32)c1	-2
Cc1ccc(NC(=O)Cn2nnc(C(=O)Nc3ccc(C)c(C)c3)c2N)cc1	67*	HIV RNase H inh-2=59*
C=CCn1c(SCc2cc(=O)n3ccsc3n2)nc2sc(C)c(C)c2c1=O	0
COc1cccc(-c2ccc(-c3noc(-c4ccccc4F)n3)c(OC)n2)c1	3
CCCS(=O)(=O)c1nnnn1-c1cccc(OC)c1	55*
Cc1cccc(-n2nnnc2SCC(=O)c2cc(C)n(Cc3ccco3)c2C)c1	21
N#Cc1c(NC(=O)CSCC(=O)O)sc2c1CCCC2	-3
S=P(c1ccc(N2CCOCC2)cc1N1CCOCC1)(N1CCOCC1)N1CCOCC1	88*
COc1ccc(CNC(=O)C(OC(C)=O)c2ccccn2)cc1 (stereo not given)	-6
CCc1ccc(CCC(=O)Nc2sc3c(c2C#N)CCCC3)o1	43
CC(=O)N1CCN(CCN=CC2=C(O)CC(c3ccc(Cl)cc3)CC2=O)CC1 (stereo not given)	-11
SMILES	HIV RNase H inh-1	others
COC(=O)C1(CCSC)NC(c2ccco2)C2C(=O)N(C)C(=O)C21 (stereo not given)	1
CC(C)CN(C(=O)COC(=O)c1ccc2c(c1)NC(=O)CS2)C1CCS(=O)(=O)C1 (stereo not given)	77*	HIV RNase H inh-2=79*
CCOC(=O)CCc1c(C)c(C#N)c2nc3ccccc3n2c1-n1ccnc1C	2
CCc1nnc(NC(=O)Cc2ccc(OCc3c(C)noc3C)cc2)s1	-23
COc1ccc(S(=O)(=O)N2CCC(C(=O)N3CCCCCC3)CC2)cc1	1
CCOc1cc(S(=O)(=O)NCc2ccccc2)ccc1F	-17
CC(CCc1ccccc1)NC(=O)C1CCN(S(=O)(=O)c2cnc[nH]2)CC1 (stereo not given)	-15
COc1cccc(OCC(=O)Nc2c(C(=O)Nc3ccc(OC)cc3OC)oc3ccccc23)c1	89*	HIV RNase H inh-2=93*
COc1ccc(C(=O)NCc2nnc(SCC(=O)N3CCCCC3)o2)cc1OC	2
Cc1nc(N2CCC(C)CC2)c2c(C)c(C(=O)O)sc2n1	-9
Cc1ccnc(NC(=O)COC(=O)C2COc3ccccc3O2)n1 (stereo not given)	6
O=C(Cc1ccccc1)N1CCCC1c1ccccc1 (stereo not given)	-10
CCC(CCC(=O)Nc1ccn(-c2ccccc2)n1)C(=O)O (stereo not given)	-8
O=C1CSC(c2cn(-c3ccccc3)nc2-c2cccs2)N1CC1CCCO1 (stereo not given)	-19
CC1CCCCN1C(=O)Cn1c(=O)n(C2CCCCC2)c(=O)c2ccccc21 (stereo not given)	-8
O=C(NCCc1ccccc1)C1CCCN(C(=O)NC2CCCCC2)C1 (stereo not given)	3
COCCN1Cc2cccc(C(=O)Nc3ccc(C)c(C)c3)c2C1=O	-6
CS(=O)(=O)N(CC(=O)NCc1ccc2c(c1)OCO2)Cc1ccc(Cl)cc1	-12
COc1cc(OC)c(C2CC(=O)N3CN(c4ccccc4C)CSC3=C2C#N)cc1OC (stereo not given)	77*	HIV RNase H inh-2=72*
CCc1c(C)sc(NC(=O)c2cc(C3CC3)on2)c1C#N	33
COC(=O)c1oc2ccc(Br)cc2c1NC(=O)CN1CCN(C)CC1	-4
Cc1cc(OCC(=O)Nc2ccncc2)ccc1Br	-51
CCOC(=O)c1c(NC(=O)c2nn(CC)cc2Br)sc2c1CCCCC2	88*	HIV RNase H inh-2=2
COc1ccc(C)cc1S(=O)(=O)N(CC(N)=O)Cc1ccccc1	-4
Cc1ccc2nc(NC(=O)Cn3cc4c(n3)CCCCC4)sc2c1	-2
SMILES	HIV RNase H inh-1	others
c1ccc2c(c1)[nH]c1nc(SCCN3CCOCC3)nnc12	83*	HIV RNase H inh-2=0
Cc1cc(=O)c2n(Cc3ccc(Cl)cc3)nc[n+]2[nH]1	6
CCc1c(C)sc(NC(=O)c2cc(C)on2)c1C#N	-3
O=C(O)COCc1nc2ccccc2[nH]1	2
Cc1onc(-c2ccccc2Cl)c1C(=O)Nc1cnn(Cc2ccccc2)c1	-22
CC(C)n1c(SCCCc2ccccc2)nc2c1c(=O)[nH]c(=O)n2C	56*
CC1CCCN(C(=O)CSCC(=O)N=c2sc3ccccc3n2C)C1 (stereo not given)	-23
O=C(Nc1ccc(C(=O)Oc2ccccc2)c(O)c1)c1ccco1	-2
CC(C)Sc1nc(-c2cccs2)nc2c1c(=O)n(C)c(=O)n2C	74*	HIV RNase H inh-2=90*
CN(C(=O)c1cccnc1)c1nnc(-c2cnccn2)s1	-5
COc1cccc(-c2nc(-c3ccc(NC(=O)Cc4ccccc4OC)cc3)no2)c1	13
COc1ccc(OC)c(NC(=O)C2C3CC4OC(=O)C2C4C3)c1 (stereo not given)	-5
CC(=O)c1cccc(NC(=O)c2cc(-c3ccc(C)cc3)on2)c1	52*	HIV RNase H inh-2=57*
CC1(C)CC(=O)C2=C(C1)OC(N)=C(C#N)C2CCc1ccccc1 (stereo not given)	-3
CC(C)/C=C1\CCCCC1N(C)C(=O)NC(C)C (stereo not given)	-4
CN(C)C=Nc1ncc2c([nH]c3ccccc32)c1C#N	1
COC(=O)CN1C(=O)C(O)(CC(=O)c2ccc(C)o2)c2ccccc21 (stereo not given)	-4
Cc1nnc(NC(=O)NC(C)N2C(=O)C3C4C=CC(C4)C3C2=O)s1 (stereo not given)	55*	HIV RNase H inh-2=-1
CN(C)CCCNc1cc(Cl)c(S(=O)(=O)N2CCCCC2)cc1C(=O)O	-10
Cc1ccc(S(=O)(=O)Cn2nnnc2C(c2ccc(F)cc2)N2CCC(C(N)=O)CC2)cc1 (stereo not given)	15
Cc1nc(SCC(=O)N2CCC(C(N)=O)CC2)n[nH]1	-8
c1csc(-c2nn3c(C4CCCCC4)nnc3s2)c1	-10
CCOC(=O)c1cc2cc(F)ccc2nc1C	-7
Cc1ccc(-n2c(N)c(C(=O)N3CCN(C)CC3)sc2=S)cc1	93*	HIV RNase H inh-2=63*
C=C(C)C1CCC(C)=C1CC(C)(C)/C=N\n1cnnc1 (stereo not given)	-25
